# Experimental data as given in PubChem BioAssay (NCI).
# “And” between values parts separate entries of the source, which are not always exact repeats. Equal entries are not always repeated. This is part of a sample that, as a whole, favours compounds with a hit. Of some 79,000 tested, about 15% had one in any assay. Some compounds were tested as several samples or in several runs, with calls that do not always agree. The source made the active and inactive calls. Rule as the data show it: active = growth inhibition above about 70%; inactive = the rest.
# Experiments:
# [1] = NCI Yeast Anticancer Drug Screen. Data for the rad52 strain (AID 147);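 also: 0% = growth of vehicle-treated control cultures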; settings: S. cerevisiae rad52 mutant growth inhibition, stronger effect = higher value
# Summary of the method: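 DNA repair-defective yeast; compound exposure; growth scored against vehicle controls.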
# [2] = NCI Yeast Anticancer Drug Screen. Data for the wt1 strain (AID 149);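 also: 0% = growth of vehicle-treated wt1 cultures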; settings: S. cerevisiae wt1 strain (SPY 50644) growth inhibition, stronger effect = higher value
# Summary of the method: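 wt1 strain grown with compound or vehicle; inhibition taken from the growth difference.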
# [3] = NCI Yeast Anticancer Drug Screen. Data for the rad50EPP+ strain (AID 151);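 also: 0% = growth of vehicle-treated control cultures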; settings: S. cerevisiae rad50 mutant strain, stronger effect = higher value
# Summary of the method: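 rad50EPP+ yeast treated with test compounds. Readout: growth vs vehicle control.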
# [4] = NCI Yeast Anticancer Drug Screen. Data for the mgt1 strain (AID 153); settings: S. cerevisiae mgt1 mutant growth inhibition, stronger effect = higher value
# Summary of the method: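 Growth inhibition relative to vehicle controls was scored for the mgt1 yeast strain after compound exposure.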
# [5] = NCI Yeast Anticancer Drug Screen. Data for the mec2-1 strain (AID 157); settings: S. cerevisiae mec2-1 strain, stronger effect = higher value
# Summary of the method: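 Growth inhibition is read against vehicle-treated controls after compound exposure of the mec2-1 yeast strain, which is defective in DNA damage repair or cell cycle control.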
# [6] = NCI Yeast Anticancer Drug Screen. Data for the rad14 strain (AID 159);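 also: 0% = growth of vehicle-treated control cultures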; settings: S. cerevisiae rad14 strain growth inhibition, stronger effect = higher value
# Summary of the method: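 DNA repair-defective yeast, compound-exposed; % growth inhibition derived by comparison with vehicle-treated controls.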
# [7] = NCI Yeast Anticancer Drug Screen. Data for the sgs1 mgt1 strain (AID 161);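 also: 0% = growth of cultures given vehicle only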; settings: S. cerevisiae sgs1 mgt1 strain, stronger effect = higher value
# Summary of the method: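 Yeast cells carrying a defined DNA-repair defect were exposed to test compounds. Growth inhibition was measured relative to vehicle-treated controls.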
# [8] = NCI Yeast Anticancer Drug Screen. Data for the CLN2oe strain (AID 163);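 also: 0% = growth of vehicle-only control cultures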; settings: S. cerevisiae CLN2oe strain, stronger effect = higher value
# Summary of the method: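 Compound-treated yeast; growth vs vehicle ctrl = % inhibition. Genetically altered strain (cell-cycle control).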
# [9] = NCI Yeast Anticancer Drug Screen. Data for the cln2 rad14 strain (AID 165);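 also: 0% = growth equal to vehicle treated cultures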; settings: S. cerevisiae cln2 rad14 strain, stronger effect = higher value
# Summary of the method: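 Growth inhibition, relative to vehicle-treated controls, is the read-out. The test organism is a yeast strain with defined genetic alterations, cln2 rad14.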
# [10] = NCI Yeast Anticancer Drug Screen. Data for the wt2 strain (AID 169);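 also: 0% = growth of vehicle-treated yeast cultures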; settings: S. cerevisiae wt2 strain growth inhibition, stronger effect = higher value
# Summary of the method: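 Compound exposure of yeast; growth compared with vehicle controls; inhibition reported.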
# [11] = NCI Yeast Anticancer Drug Screen. Data for the mlh1 strain (AID 171);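 also: 0% = growth of vehicle-treated control cultures of the same strain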; settings: S. cerevisiae mlh1 strain growth inhibition, stronger effect = higher value
# Summary of the method: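 Compounds are applied to a genetically altered yeast strain, and its growth is compared with that of vehicle-treated cultures to give percent inhibition.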
# [12] = NCI Yeast Anticancer Drug Screen. Data for the sgs1 strain (AID 173);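 also: 0% = growth of vehicle-only control cultures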; settings: S. cerevisiae sgs1 mutant, stronger effect = higher value
# Summary of the method: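 Compounds applied to genetically altered yeast; growth compared with vehicle-treated cultures to give % inhibition.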
# [13] = NCI Yeast Anticancer Drug Screen. Data for the mlh1 rad18 strain (AID 175); settings: S. cerevisiae mlh1 rad18 strain growth inhibition, stronger effect = higher value
# Summary of the method: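 Cells of a genetically altered yeast strain, deficient in DNA damage repair, were treated with compound. Their growth was then compared with that of vehicle-treated cultures to give inhibition.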
# [14] = NCI Yeast Anticancer Drug Screen. Data for the rad18 strain (AID 177); settings: S. cerevisiae rad18 mutant growth inhibition, stronger effect = higher value
# Summary of the method: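 Compounds are applied to a repair-deficient yeast strain, and growth is compared with that of vehicle-treated cultures to give percent inhibition.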
# [15] = NCI Yeast Anticancer Drug Screen. Data for the rad50 strain (AID 155);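 also: 0% = growth of vehicle-only cultures of the same strain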; settings: S. cerevisiae rad50 strain growth inhibition, stronger effect = higher value
# Summary of the method: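 DNA repair mutant yeast, compound exposure, growth read-out; inhibition is taken relative to vehicle.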
# [16] = NCI Yeast Anticancer Drug Screen. Data for the bub3 strain (AID 167); settings: S. cerevisiae bub3 mutant strain, stronger effect = higher value
# Summary of the method: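 In this screen, a yeast mutant lacking normal mitotic checkpoint function is challenged with compound. Relative growth versus vehicle gives the inhibition value.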
# [17] = at 5.0 µM (retest, dose inferred, filed as 0.5)
# [18] = at 50.0 µM (retest, dose inferred, filed as 5.0)
smiles,measurement,setting,value
C(=N/NC1=NCCN1)/c1c2ccccc2c(/C=N\NC2=NCCN2)c2ccccc12,growth inhibition,[1]; at 1.2 µM,70% (active)
same,growth inhibition,[1]; at 3.7 µM,86% (active)
same,growth inhibition,[1]; at 11.0 µM,94% (active)
same,growth inhibition,[1]; at 33.0 µM,94% (active)
same,growth inhibition,[1]; at 100.0 µM,96% (active)
same,growth inhibition,[2]; at 1.2 µM,-4% (inactive)
same,growth inhibition,[2]; at 3.7 µM,9% (inactive)
same,growth inhibition,[2]; at 11.0 µM,9% (inactive)
same,growth inhibition,[2]; at 33.0 µM,52% (inactive)
same,growth inhibition,[2]; at 100.0 µM,86% (active)
same,growth inhibition,[3]; at 1.2 µM,6% (inactive)
same,growth inhibition,[3]; at 3.7 µM,33% (inactive)
same,growth inhibition,[3]; at 11.0 µM,81% (active)
same,growth inhibition,[3]; at 33.0 µM,92% (active)
same,growth inhibition,[3]; at 100.0 µM,94% (active)
same,growth inhibition,[4]; at 1.2 µM,-8% (inactive)
same,growth inhibition,[4]; at 3.7 µM,-6% (inactive)
same,growth inhibition,[4]; at 11.0 µM,4% (inactive)
same,growth inhibition,[4]; at 33.0 µM,64% (inactive)
same,growth inhibition,[4]; at 100.0 µM,90% (active)
same,growth inhibition,[5]; at 1.2 µM,6% (inactive)
same,growth inhibition,[5]; at 3.7 µM,1% (inactive)
same,growth inhibition,[5]; [17],-13% (inactive)
same,growth inhibition,[5]; at 11.0 µM,20% (inactive)
same,growth inhibition,[5]; at 33.0 µM,81% (active)
same,growth inhibition,[5]; [18],80% (active)
same,growth inhibition,[5]; at 50.0 µM,83.6% (active)
same,growth inhibition,[5]; at 100.0 µM,90% (active)
same,growth inhibition,[6]; at 1.2 µM,-9% (inactive)
same,growth inhibition,[6]; at 3.7 µM,-25% (inactive)
same,growth inhibition,[6]; at 11.0 µM,-3% (inactive)
same,growth inhibition,[6]; at 33.0 µM,67% (inactive)
same,growth inhibition,[6]; at 100.0 µM,89% (active)
same,growth inhibition,[7]; [17],-7% (inactive)
same,growth inhibition,[7]; [18],90% (active)
same,growth inhibition,[7]; at 50.0 µM,85.2% (active)
same,growth inhibition,[8]; at 1.2 µM,-2% (inactive)
same,growth inhibition,[8]; at 3.7 µM,-12% (inactive)
same,growth inhibition,[8]; at 11.0 µM,13% (inactive)
same,growth inhibition,[8]; at 33.0 µM,58% (inactive)
same,growth inhibition,[8]; at 100.0 µM,84% (active)
same,growth inhibition,[9]; [17],7% (inactive)
same,growth inhibition,[9]; [18],56% (inactive)
same,growth inhibition,[9]; at 50.0 µM,62.5% (inactive)
same,growth inhibition,[10]; at 1.2 µM,-4% (inactive)
same,growth inhibition,[10]; at 3.7 µM,-6% (inactive)
same,growth inhibition,[10]; at 11.0 µM,11% (inactive)
same,growth inhibition,[10]; at 33.0 µM,79% (active)
same,growth inhibition,[10]; at 100.0 µM,86% (active)
same,growth inhibition,[11]; at 1.2 µM,11% (inactive)
same,growth inhibition,[11]; at 3.7 µM,16% (inactive)
same,growth inhibition,[11]; at 11.0 µM,21% (inactive)
same,growth inhibition,[11]; at 33.0 µM,73% (active)
same,growth inhibition,[11]; at 100.0 µM,90% (active)
same,growth inhibition,[12]; at 1.2 µM,0% (inactive)
same,growth inhibition,[12]; at 3.7 µM,8% (inactive)
same,growth inhibition,[12]; at 11.0 µM,22% (inactive)
same,growth inhibition,[12]; at 33.0 µM,81% (active)
same,growth inhibition,[12]; at 100.0 µM,92% (active)
same,growth inhibition,[13]; [17],-14% (inactive)
same,growth inhibition,[13]; [18],83% (active)
same,growth inhibition,[14]; at 1.2 µM,-3% (inactive)
same,growth inhibition,[14]; at 3.7 µM,-6% (inactive)
same,growth inhibition,[14]; at 11.0 µM,4% (inactive)
same,growth inhibition,[14]; at 33.0 µM,78% (active)
same,growth inhibition,[14]; at 100.0 µM,92% (active)
CN(C)c1ccc(/C=C/c2ccnc3ccccc23)cc1N,growth inhibition,[1]; at 1.2 µM,-6% (inactive)
same,growth inhibition,[1]; at 3.7 µM,-8% (inactive)
same,growth inhibition,[1]; at 11.0 µM,-10% (inactive)
same,growth inhibition,[1]; at 33.0 µM,-5% (inactive)
same,growth inhibition,[1]; at 100.0 µM,5% (inactive)
same,growth inhibition,[2]; at 1.2 µM,-2% (inactive)
same,growth inhibition,[2]; at 3.7 µM,-4% (inactive)
same,growth inhibition,[2]; at 11.0 µM,-9% (inactive)
same,growth inhibition,[2]; at 33.0 µM,-15% (inactive)
same,growth inhibition,[2]; at 100.0 µM,-7% (inactive)
same,growth inhibition,[3]; at 1.2 µM,-7% (inactive)
same,growth inhibition,[3]; at 3.7 µM,-4% (inactive)
same,growth inhibition,[3]; at 11.0 µM,5% (inactive)
same,growth inhibition,[3]; at 33.0 µM,29% (inactive)
same,growth inhibition,[3]; at 100.0 µM,56% (inactive)
same,growth inhibition,[15]; at 1.2 µM,-5% (inactive)
same,growth inhibition,[15]; at 3.7 µM,-10% (inactive)
same,growth inhibition,[15]; [17],-25% (inactive) and -10% (inactive)
same,growth inhibition,[15]; at 11.0 µM,-13% (inactive)
same,growth inhibition,[15]; at 33.0 µM,5% (inactive)
same,growth inhibition,[15]; [18],-13% (inactive) and 77% (active)
same,growth inhibition,[15]; at 50.0 µM,2.85% (inactive) and -9.8% (inactive)
same,growth inhibition,[15]; at 100.0 µM,17% (inactive)
same,growth inhibition,[5]; at 1.2 µM,-6% (inactive)
same,growth inhibition,[5]; at 3.7 µM,-6% (inactive)
same,growth inhibition,[5]; [17],-1% (inactive) and 4% (inactive)
same,growth inhibition,[5]; at 11.0 µM,-7% (inactive)
same,growth inhibition,[5]; at 33.0 µM,-4% (inactive)
same,growth inhibition,[5]; [18],-6% (inactive) and 94% (active)
same,growth inhibition,[5]; at 50.0 µM,32.1% (inactive) and -2.55% (inactive)
same,growth inhibition,[5]; at 100.0 µM,14% (inactive)
same,growth inhibition,[6]; at 1.2 µM,-7% (inactive)
same,growth inhibition,[6]; at 3.7 µM,-7% (inactive)
same,growth inhibition,[6]; at 11.0 µM,-8% (inactive)
same,growth inhibition,[6]; at 33.0 µM,3% (inactive)
same,growth inhibition,[6]; at 100.0 µM,17% (inactive)
same,growth inhibition,[7]; [17],-8% (inactive) and -6% (inactive)
same,growth inhibition,[7]; [18],43% (inactive) and 95% (active)
same,growth inhibition,[7]; at 50.0 µM,64.8% (inactive) and 1.25% (inactive)
same,growth inhibition,[8]; at 1.2 µM,-1% (inactive)
same,growth inhibition,[8]; at 3.7 µM,-5% (inactive)
same,growth inhibition,[8]; at 11.0 µM,-19% (inactive)
same,growth inhibition,[8]; at 33.0 µM,-16% (inactive)
same,growth inhibition,[8]; at 100.0 µM,-4% (inactive)
same,growth inhibition,[9]; [17],-6% (inactive) and -8% (inactive)
same,growth inhibition,[9]; [18],7% (inactive) and 40% (inactive)
same,growth inhibition,[9]; at 50.0 µM,-28.1% (inactive) and -22.4% (inactive)
same,growth inhibition,[16]; at 1.2 µM,-5% (inactive)
same,growth inhibition,[16]; at 3.7 µM,-5% (inactive)
same,growth inhibition,[16]; [17],3% (inactive) and -7% (inactive)
same,growth inhibition,[16]; at 11.0 µM,-8% (inactive)
same,growth inhibition,[16]; at 33.0 µM,-6% (inactive)
same,growth inhibition,[16]; [18],5% (inactive) and 89% (active)
same,growth inhibition,[16]; at 50.0 µM,81.6% (active) and -6.75% (inactive)
same,growth inhibition,[16]; at 100.0 µM,20% (inactive)
same,growth inhibition,[10]; at 1.2 µM,-5% (inactive)
same,growth inhibition,[10]; at 3.7 µM,-8% (inactive)
same,growth inhibition,[10]; at 11.0 µM,-10% (inactive)
same,growth inhibition,[10]; at 33.0 µM,6% (inactive)
same,growth inhibition,[10]; at 100.0 µM,52% (inactive)
same,growth inhibition,[11]; at 1.2 µM,-3% (inactive)
same,growth inhibition,[11]; at 3.7 µM,-3% (inactive)
same,growth inhibition,[11]; at 11.0 µM,-1% (inactive)
same,growth inhibition,[11]; at 33.0 µM,7% (inactive)
same,growth inhibition,[11]; at 100.0 µM,42% (inactive)
same,growth inhibition,[12]; at 1.2 µM,-3% (inactive)
same,growth inhibition,[12]; at 3.7 µM,-2% (inactive)
same,growth inhibition,[12]; at 11.0 µM,-3% (inactive)
same,growth inhibition,[12]; at 33.0 µM,20% (inactive)
same,growth inhibition,[12]; at 100.0 µM,64% (inactive)
same,growth inhibition,[13]; [17],-12% (inactive) and 5% (inactive)
same,growth inhibition,[13]; [18],13% (inactive) and 97% (active)
same,growth inhibition,[13]; at 50.0 µM,81.8% (active) and 0.6% (inactive)
